High-throughput results deposited in PubChem BioAssay by several laboratories.
Mcl1 Bid PPI: disrupts binding of human Mcl-1 to Bid peptide; Q07820; TR-FRET Mcl-1/Bid-Dy647 peptide binding, 1536-well; inhibition, % at 21.7 µM; hit rate 0.97% among 220,000;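 active = compounds that cut the binding signal by more than half at the single screening dose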;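 note: His-tagged Mcl-1 with europium anti-His antibody binding Bid BH3 peptide; 0% = Mcl-1 plus peptide wells and 100% = peptide-only wells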
Target sequence (Q07820 whole entry, looked up): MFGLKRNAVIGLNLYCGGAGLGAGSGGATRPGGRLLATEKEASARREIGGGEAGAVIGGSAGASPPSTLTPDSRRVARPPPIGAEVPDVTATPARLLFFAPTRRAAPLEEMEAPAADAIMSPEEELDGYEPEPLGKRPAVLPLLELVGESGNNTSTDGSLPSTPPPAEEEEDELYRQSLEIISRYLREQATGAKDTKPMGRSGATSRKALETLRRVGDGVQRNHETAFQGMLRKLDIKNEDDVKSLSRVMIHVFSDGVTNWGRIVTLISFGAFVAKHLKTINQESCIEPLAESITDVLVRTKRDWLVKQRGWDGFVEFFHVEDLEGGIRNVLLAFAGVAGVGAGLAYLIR
Mcl-1 Bim block: human Bim-Mcl-1 interaction inhibition. Q07820. Bead-based flow cytometry, Bim peptide-Mcl-1 binding. inhibition, % at 10 µM. AID 1009. hit rate 0.1% among 190,000; in the data active = inhibition above about 40%;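 note: 0% = no compound tracer wells and 100% = peptide blocker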
MCL1-BIM inh: MCL1-BIM-BH3 interaction inhibition (human). GST-MCL1 / FITC-Bim-BH3 fluorescence polarization. inhibition, % at 10.9 µM. hit rate 0.68% among 320,000. AID 2057;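 active = inhibition above the mean inhibition of all tested compounds plus 3 SD, set per campaign, cut at about 40% in these data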;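 note: 0% = DMSO wells and 100% = unlabeled Bim-BH3 peptide control; higher means more loss of mP so more displacement of Bim peptide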
Mcl1 Noxa PPI: Mcl-1/Noxa interaction inhibition | TR-FRET Mcl-1/Noxa peptide binding, 2 h | inhibition, % at 21.7 µM | hit rate 1.5% among 220,000;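 active = compounds that cut the protein-peptide binding signal by more than 50% relative to plate controls in a single-dose test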;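 note: His-tagged Mcl-1 with rhodamine Noxa BH3 peptide and terbium anti-His antibody; 0% = Mcl-1 plus Noxa peptide wells and 100% = peptide-only wells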
Starred values were filed as active, the others as inactive. In the library only some 2% were active in any assay of this set; here they are far more common.

How did CCCCn1c(N)c(N(CC(C)C)C(=O)C2CCCO2)c(=O)[nH]c1=O (stereo unspecified) do in these assays?
MCL1-BIM inh: -8

How did Cc1ccc2nsnc2c1NC(=O)c1ccc(-c2cc(Cl)ccc2Cl)o1 do in these assays?
Mcl1 Bid PPI: 31; Mcl-1 Bim block: 2; MCL1-BIM inh: 2; Mcl1 Noxa PPI: 51*

How did Cc1ccc(N(CC(O)CN2CCCCC2)S(=O)(=O)c2ccc(C)cc2)cc1 (stereo unspecified) do in these assays?
MCL1-BIM inh: 4

What do the screens show for `Fc1ccc(NC(=S)N/N=C/c2cccc(Br)c2)c(F)c1`?
Mcl1 Bid PPI: 97*; Mcl-1 Bim block: -2; MCL1-BIM inh: 3; Mcl1 Noxa PPI: -1

Results for O=S(=O)(c1ccc(NC(=S)NCc2cccnc2)cc1)N1CCCCC1 ?
Mcl1 Bid PPI: 96*; MCL1-BIM inh: 3; Mcl1 Noxa PPI: 20

What do the screens show for `O=c1nc2s/c(=C\c3ccc(-c4ccccc4[N+](=O)[O-])o3)c(=O)n2nc1-c1ccccc1`?
Mcl1 Bid PPI: -36; Mcl-1 Bim block: 3; Mcl1 Noxa PPI: 96*

Results for c1ccc(-c2csc(Nc3ncccn3)n2)cc1 ?
Mcl1 Bid PPI: -34; Mcl-1 Bim block: -5; MCL1-BIM inh: 3; Mcl1 Noxa PPI: 3

What do the screens show for `O=C(CSc1ccc(Cl)cc1)N1CCN(c2ccc([N+](=O)[O-])cc2Cl)CC1`?
Mcl1 Bid PPI: -4; Mcl-1 Bim block: -1; MCL1-BIM inh: -4; Mcl1 Noxa PPI: -1

Results for CC1COC(Cn2c3ccccc3c3ccccc32)O1 (stereo unspecified) ?
Mcl1 Bid PPI: 61*; MCL1-BIM inh: 2; Mcl1 Noxa PPI: 18

What do the screens show for `O=C(NCc1ccco1)c1cc2c(s1)CSC2`?
Mcl1 Bid PPI: -24; Mcl-1 Bim block: -1; MCL1-BIM inh: 37; Mcl1 Noxa PPI: 79*

How did CCCCCCCN1C(Nc2ccccc2)=NC[C@@H]1C do in these assays?
MCL1-BIM inh: -2

How did CCC(CC)N1CCN(S(=O)(=O)c2ccc(OC)cc2)CC1 do in these assays?
MCL1-BIM inh: 10

How did CN(C)c1ccc(NC(=O)CCCc2ccccc2)cc1 do in these assays?
Mcl1 Bid PPI: 7; Mcl-1 Bim block: -1; MCL1-BIM inh: 20; Mcl1 Noxa PPI: 79*

Results for COC(=O)c1ccc(NC(=O)C(OC)c2ccccc2)cc1 (stereo unspecified) ?
Mcl1 Bid PPI: -14; Mcl-1 Bim block: 0; MCL1-BIM inh: 5; Mcl1 Noxa PPI: -12

How did Cc1cc(NC(=O)CCC(=O)N(Cc2ccco2)C2(C(=O)NC3CCCCC3)CCCC(C)C2)no1 (stereo unspecified) do in these assays?
MCL1-BIM inh: -2

Results for CCC(C)(C)n1nnnc1C(c1ccc(O)c(OC)c1)N1CCc2ccccc2C1 (stereo unspecified) ?
Mcl1 Bid PPI: 26; Mcl-1 Bim block: -4; MCL1-BIM inh: 9; Mcl1 Noxa PPI: 82*

What do the screens show for `CCSC1=N/C(=C\c2ccc(C(=O)O)cc2)C(=O)S1`?
Mcl1 Bid PPI: 8; Mcl-1 Bim block: -4; MCL1-BIM inh: 8; Mcl1 Noxa PPI: 12

What do the screens show for `CC1(C(=O)NNC(=O)C2CCCCC2)CC1(Cl)Cl` (stereo unspecified)?
Mcl1 Bid PPI: 99*; MCL1-BIM inh: 4; Mcl1 Noxa PPI: -14

Results for O=[N+]([O-])c1c(NCCO)cc(N2CCCCCC2)c2nonc12 ?
MCL1-BIM inh: 1

Results for COc1ccc(CN2C(=O)Cc3c2nc(N)c2c(N)nc(N4CCOCC4)c(C#N)c32)cc1 ?
Mcl1 Bid PPI: -107; MCL1-BIM inh: 47*; Mcl1 Noxa PPI: 36

What do the screens show for `Cc1ccc(S(=O)(=O)/N=C(\CCl)N2CCOCC2)cc1`?
Mcl1 Bid PPI: 67*; Mcl-1 Bim block: -4; MCL1-BIM inh: 3; Mcl1 Noxa PPI: 9

Results for COc1ccc(C(=O)Cc2cc3ccccc3oc2=O)cc1 ?
MCL1-BIM inh: 3

How did CC(=O)NC(=O)Nc1sc(=S)n(C)c1C do in these assays?
Mcl1 Bid PPI: 1; Mcl-1 Bim block: 41*; MCL1-BIM inh: 3; Mcl1 Noxa PPI: 1

Results for Cc1ccccc1NC(=O)NC(N)=O ?
Mcl1 Bid PPI: -19; Mcl-1 Bim block: 1; MCL1-BIM inh: -2; Mcl1 Noxa PPI: 19

What do the screens show for `O=C(c1cccc(S(=O)(=O)Nc2ccc(Br)cc2)c1)N1CCCC1`?
MCL1-BIM inh: 2
